# Test results: paper PMC7862700, “An all-to-all approach to the identification of sequence-specific readers for epigenetic DNA modifications on cytosine”
# Tests used:
# Assay in all cases: DAPPL (digital affinity profiling via proximity ligation, sequencing); 10 mM Tris-HCl pH 7.5, 50 mM NaCl, 1 mM DTT, 4% glycerol, room temperature, 30 min; GST-TFs on glutathione beads, 16-mer random dsDNA library, 0.1% formaldehyde crosslink after washing; high values mean tight binding
# [1] = biological target: T1, FLI1 (Homo sapiens, UniProt Q01543 1-452); details: protein: recombinant; tags: N-terminal GST; dsDNA, one strand shown
# T1 sequence: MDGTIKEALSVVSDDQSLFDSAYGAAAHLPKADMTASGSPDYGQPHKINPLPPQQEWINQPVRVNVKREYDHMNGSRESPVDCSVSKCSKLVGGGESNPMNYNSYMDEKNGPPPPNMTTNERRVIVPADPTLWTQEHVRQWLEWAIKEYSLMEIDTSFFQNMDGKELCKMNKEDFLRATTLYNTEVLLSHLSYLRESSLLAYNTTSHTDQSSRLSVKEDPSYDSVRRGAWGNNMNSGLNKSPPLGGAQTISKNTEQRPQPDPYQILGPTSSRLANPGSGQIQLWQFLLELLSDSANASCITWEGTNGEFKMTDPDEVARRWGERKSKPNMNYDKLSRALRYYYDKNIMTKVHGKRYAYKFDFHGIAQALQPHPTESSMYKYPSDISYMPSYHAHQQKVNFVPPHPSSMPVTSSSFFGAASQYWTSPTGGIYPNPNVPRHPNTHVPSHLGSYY
# How it was run: (§1)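 A tag-only sample was pooled with DNA-barcoded human transcription factors that had been expressed in yeast as GST fusions and captured on glutathione beads. The pools were incubated for 30 min at room temperature with 200 nmole of a random double-stranded 16-mer DNA library in Tris/NaCl/DTT/glycerol buffer, then washed, crosslinked with 0.1% formaldehyde, proximity-ligated (BsaI/T4 ligase, 1 h, 37 °C), PCR-amplified and sequenced on an Illumina NextSeq500. Binding signal is each hexamer's read frequency for a factor divided by its frequency for the tag-only sample.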
# [2] = biological target: T2, ELK1 (Homo sapiens, UniProt P19419 1-428); details: protein: recombinant; tags: N-terminal GST; dsDNA, one strand shown
# T2 sequence: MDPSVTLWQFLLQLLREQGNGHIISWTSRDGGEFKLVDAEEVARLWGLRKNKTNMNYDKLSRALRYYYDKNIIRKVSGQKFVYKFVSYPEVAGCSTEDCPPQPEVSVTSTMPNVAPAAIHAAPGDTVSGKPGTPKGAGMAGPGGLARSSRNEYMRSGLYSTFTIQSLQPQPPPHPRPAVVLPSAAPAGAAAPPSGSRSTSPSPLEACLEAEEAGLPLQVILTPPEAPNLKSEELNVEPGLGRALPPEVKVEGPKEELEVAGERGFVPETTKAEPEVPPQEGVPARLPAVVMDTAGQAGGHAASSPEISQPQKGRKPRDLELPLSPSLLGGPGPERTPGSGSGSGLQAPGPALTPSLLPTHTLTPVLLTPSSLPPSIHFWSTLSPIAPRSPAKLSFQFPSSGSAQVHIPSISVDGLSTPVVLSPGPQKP
# How it was run: as §1
# [3] = biological target: T3, GABPA (Homo sapiens, UniProt Q06546 1-454); details: protein: recombinant; tags: N-terminal GST; dsDNA, one strand shown
# T3 sequence: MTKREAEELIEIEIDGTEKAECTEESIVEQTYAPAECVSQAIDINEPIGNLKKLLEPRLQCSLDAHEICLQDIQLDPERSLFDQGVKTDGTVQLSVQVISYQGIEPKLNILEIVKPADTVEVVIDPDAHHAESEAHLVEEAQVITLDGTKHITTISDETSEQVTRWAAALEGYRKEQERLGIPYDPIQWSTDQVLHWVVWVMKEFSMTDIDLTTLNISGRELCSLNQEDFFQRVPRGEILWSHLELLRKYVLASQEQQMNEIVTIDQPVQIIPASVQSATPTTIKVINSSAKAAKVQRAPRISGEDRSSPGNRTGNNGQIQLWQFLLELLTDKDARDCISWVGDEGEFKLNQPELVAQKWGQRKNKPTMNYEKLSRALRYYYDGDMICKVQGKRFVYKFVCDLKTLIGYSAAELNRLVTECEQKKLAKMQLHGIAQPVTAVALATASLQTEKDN
# How it was run: as §1
# [4] = biological target: T4, ERG (Homo sapiens, UniProt P11308 1-479); details: protein: recombinant; tags: N-terminal GST; dsDNA, one strand shown
# T4 sequence: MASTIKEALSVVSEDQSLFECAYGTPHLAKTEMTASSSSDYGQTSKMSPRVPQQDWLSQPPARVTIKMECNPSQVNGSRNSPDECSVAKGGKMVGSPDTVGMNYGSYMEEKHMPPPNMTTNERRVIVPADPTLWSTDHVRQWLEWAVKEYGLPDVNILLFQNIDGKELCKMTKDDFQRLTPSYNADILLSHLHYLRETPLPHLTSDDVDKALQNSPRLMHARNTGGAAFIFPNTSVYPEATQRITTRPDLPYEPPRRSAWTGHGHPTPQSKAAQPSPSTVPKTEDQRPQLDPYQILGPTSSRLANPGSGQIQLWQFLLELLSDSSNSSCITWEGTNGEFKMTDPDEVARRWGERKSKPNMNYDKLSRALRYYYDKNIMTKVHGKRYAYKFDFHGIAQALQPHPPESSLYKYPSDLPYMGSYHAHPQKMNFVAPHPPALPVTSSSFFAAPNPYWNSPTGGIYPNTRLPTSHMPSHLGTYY
# How it was run: as §1
# [5] = biological target: ELF1 (Homo sapiens, UniProt P32519 1-619); details: protein: recombinant; tags: N-terminal GST; dsDNA, one strand shown
# ELF1, sequence (P32519 whole entry): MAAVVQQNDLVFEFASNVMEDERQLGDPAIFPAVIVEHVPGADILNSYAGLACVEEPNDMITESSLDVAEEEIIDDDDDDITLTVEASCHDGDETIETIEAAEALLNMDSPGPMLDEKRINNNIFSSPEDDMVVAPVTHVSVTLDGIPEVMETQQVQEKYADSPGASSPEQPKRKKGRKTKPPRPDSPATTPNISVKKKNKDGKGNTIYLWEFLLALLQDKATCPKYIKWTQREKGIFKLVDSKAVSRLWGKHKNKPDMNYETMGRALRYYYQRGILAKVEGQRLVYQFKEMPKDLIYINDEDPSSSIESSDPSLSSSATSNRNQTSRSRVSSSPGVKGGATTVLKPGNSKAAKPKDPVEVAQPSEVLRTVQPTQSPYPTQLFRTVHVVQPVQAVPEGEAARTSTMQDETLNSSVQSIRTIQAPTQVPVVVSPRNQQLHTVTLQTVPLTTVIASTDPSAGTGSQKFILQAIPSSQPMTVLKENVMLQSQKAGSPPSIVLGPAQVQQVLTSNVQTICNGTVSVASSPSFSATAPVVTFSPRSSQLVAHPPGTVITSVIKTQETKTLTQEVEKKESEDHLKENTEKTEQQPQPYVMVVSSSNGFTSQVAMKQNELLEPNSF
# How it was run: as §1
# [6] = biological target: T5, EHF (Homo sapiens, UniProt Q9NZC4 1-300); details: protein: recombinant; tags: N-terminal GST; dsDNA, one strand shown
# T5 sequence: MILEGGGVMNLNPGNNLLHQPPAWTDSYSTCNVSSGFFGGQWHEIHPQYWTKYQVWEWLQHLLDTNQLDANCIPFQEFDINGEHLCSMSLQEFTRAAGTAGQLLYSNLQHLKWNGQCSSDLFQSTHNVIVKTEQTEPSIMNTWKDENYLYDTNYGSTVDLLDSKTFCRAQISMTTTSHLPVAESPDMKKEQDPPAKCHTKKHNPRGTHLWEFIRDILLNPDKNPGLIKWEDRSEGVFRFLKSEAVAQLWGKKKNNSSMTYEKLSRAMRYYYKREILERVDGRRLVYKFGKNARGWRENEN
# How it was run: as §1
# [7] = biological target: SPI1 (Homo sapiens, UniProt P17947 1-270); details: protein: recombinant; tags: N-terminal GST; dsDNA, one strand shown
# How it was run: as §1
# [8] = biological target: SPIB (Homo sapiens, UniProt Q01892 1-262); details: protein: recombinant; tags: N-terminal GST; dsDNA, one strand shown
# SPIB, sequence (Q01892 whole entry): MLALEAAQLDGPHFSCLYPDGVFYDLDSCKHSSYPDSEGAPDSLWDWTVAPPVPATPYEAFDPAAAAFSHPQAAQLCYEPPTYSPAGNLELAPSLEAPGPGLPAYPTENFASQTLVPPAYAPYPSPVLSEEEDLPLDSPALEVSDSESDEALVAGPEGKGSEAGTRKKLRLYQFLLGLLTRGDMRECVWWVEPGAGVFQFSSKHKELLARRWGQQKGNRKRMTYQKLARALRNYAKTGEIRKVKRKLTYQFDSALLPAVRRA
# How it was run: as §1
# [9] = biological target: T6, ELK3 (Homo sapiens, UniProt P41970 1-407); details: protein: recombinant; tags: N-terminal GST; dsDNA, one strand shown
# T6 sequence: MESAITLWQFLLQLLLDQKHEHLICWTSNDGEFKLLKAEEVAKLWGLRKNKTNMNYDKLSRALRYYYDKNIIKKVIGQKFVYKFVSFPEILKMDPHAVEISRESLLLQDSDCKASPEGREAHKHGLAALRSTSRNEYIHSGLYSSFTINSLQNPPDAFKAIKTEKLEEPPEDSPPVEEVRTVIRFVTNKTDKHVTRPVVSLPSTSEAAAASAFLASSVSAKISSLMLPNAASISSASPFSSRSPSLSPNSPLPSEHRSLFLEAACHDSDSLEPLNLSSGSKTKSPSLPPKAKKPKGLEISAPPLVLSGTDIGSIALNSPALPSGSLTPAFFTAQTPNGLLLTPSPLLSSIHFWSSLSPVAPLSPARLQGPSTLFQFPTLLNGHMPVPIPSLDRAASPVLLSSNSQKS
# How it was run: as §1
# [10] = biological target: T7, FEV (Homo sapiens, UniProt Q99581 1-238); details: protein: recombinant; tags: N-terminal GST; dsDNA, one strand shown
# T7 sequence: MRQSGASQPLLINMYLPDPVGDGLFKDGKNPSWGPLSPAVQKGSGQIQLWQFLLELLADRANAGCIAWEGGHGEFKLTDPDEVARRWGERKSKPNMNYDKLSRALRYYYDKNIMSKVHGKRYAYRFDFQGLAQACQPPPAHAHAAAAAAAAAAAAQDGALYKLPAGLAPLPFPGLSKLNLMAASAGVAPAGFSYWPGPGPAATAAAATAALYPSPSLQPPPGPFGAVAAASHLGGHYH
# How it was run: as §1
# [11] = biological target: ETV5 (Homo sapiens, UniProt P41161 1-510); details: protein: recombinant; tags: N-terminal GST; dsDNA, one strand shown
# ETV5, sequence (P41161 whole entry): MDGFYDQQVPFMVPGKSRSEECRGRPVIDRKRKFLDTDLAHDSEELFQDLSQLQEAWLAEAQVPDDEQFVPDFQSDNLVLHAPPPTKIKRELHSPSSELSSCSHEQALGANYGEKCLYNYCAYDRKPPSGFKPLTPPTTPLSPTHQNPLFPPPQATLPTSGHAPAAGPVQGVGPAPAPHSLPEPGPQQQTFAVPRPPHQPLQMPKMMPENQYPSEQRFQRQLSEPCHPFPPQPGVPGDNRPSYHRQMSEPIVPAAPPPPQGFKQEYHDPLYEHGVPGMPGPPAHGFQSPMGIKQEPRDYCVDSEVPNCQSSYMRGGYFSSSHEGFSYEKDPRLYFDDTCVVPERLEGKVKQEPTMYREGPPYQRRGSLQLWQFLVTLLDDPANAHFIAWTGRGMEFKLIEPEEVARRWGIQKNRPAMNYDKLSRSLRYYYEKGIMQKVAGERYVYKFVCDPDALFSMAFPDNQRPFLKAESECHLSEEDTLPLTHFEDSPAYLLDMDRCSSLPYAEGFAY
# How it was run: as §1
# [12] = biological target: HSF1 (Homo sapiens, UniProt Q00613 1-529); details: protein: recombinant; tags: N-terminal GST; chain copies: 3; dsDNA, one strand shown
# HSF1, sequence (Q00613 whole entry): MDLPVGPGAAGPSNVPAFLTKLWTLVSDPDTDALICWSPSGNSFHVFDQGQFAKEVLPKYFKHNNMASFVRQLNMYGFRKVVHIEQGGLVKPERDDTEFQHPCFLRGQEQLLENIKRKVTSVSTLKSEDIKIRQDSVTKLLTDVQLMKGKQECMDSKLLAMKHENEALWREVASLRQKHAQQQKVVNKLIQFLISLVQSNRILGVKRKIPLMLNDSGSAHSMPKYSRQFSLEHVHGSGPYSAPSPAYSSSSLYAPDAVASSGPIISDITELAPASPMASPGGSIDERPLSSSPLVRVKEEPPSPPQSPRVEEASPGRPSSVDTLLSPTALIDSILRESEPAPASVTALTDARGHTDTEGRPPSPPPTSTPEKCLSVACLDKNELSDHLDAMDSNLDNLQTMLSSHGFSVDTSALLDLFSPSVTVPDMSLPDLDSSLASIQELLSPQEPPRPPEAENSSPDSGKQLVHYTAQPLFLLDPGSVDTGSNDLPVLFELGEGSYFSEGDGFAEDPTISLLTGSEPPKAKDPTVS
# How it was run: as §1
# [13] = biological target: T8, SPIC (Homo sapiens, UniProt Q8N5J4 1-248); details: protein: recombinant; tags: N-terminal GST; dsDNA, one strand shown
# T8 sequence: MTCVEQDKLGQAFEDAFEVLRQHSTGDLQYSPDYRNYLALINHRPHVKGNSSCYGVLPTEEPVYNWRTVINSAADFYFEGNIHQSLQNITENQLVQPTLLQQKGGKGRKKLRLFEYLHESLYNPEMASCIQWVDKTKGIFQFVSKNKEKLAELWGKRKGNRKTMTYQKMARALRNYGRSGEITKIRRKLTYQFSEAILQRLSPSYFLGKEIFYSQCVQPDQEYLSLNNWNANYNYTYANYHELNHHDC
# How it was run: as §1
# [14] = biological target: ELF4 (Homo sapiens, UniProt Q99607 1-663); details: protein: recombinant; tags: N-terminal GST; dsDNA, one strand shown
# ELF4, sequence (Q99607 whole entry): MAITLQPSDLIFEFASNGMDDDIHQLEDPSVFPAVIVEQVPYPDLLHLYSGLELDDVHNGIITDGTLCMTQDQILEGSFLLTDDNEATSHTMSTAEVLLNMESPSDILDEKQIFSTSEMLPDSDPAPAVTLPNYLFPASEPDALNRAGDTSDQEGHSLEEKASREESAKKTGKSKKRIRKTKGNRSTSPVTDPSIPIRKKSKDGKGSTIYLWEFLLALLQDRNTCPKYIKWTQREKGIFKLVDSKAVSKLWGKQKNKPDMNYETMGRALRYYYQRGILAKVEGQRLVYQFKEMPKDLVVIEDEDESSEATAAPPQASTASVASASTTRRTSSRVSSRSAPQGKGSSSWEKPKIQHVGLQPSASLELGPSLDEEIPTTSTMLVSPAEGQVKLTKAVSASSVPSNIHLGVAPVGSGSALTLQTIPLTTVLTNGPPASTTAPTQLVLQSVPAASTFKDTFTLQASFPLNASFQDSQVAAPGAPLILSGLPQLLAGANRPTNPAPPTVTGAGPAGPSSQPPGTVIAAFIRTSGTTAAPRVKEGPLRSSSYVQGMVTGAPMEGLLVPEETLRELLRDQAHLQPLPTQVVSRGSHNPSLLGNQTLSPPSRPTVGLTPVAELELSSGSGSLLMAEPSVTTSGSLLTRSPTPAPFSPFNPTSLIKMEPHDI
# How it was run: as §1
# [15] = biological target: T9, ELK4 (Homo sapiens, UniProt P28324-2 1-405); details: protein: recombinant; tags: N-terminal GST; dsDNA, one strand shown
# T9 sequence: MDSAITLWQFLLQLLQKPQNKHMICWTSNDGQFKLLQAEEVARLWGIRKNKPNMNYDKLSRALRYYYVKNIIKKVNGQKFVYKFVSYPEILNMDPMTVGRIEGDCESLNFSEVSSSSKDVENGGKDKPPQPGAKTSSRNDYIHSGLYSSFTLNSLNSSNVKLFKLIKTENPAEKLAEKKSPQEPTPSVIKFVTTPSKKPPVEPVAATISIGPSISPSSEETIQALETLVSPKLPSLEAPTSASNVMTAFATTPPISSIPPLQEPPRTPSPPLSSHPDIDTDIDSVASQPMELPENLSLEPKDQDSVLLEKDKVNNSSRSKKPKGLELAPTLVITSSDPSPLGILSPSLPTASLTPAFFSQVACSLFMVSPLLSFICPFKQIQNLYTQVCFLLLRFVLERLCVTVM
# How it was run: as §1
# [16] = biological target: T10, ETV2 (Homo sapiens, UniProt O00321 1-342); details: protein: recombinant; tags: N-terminal GST; dsDNA, one strand shown
# T10 sequence: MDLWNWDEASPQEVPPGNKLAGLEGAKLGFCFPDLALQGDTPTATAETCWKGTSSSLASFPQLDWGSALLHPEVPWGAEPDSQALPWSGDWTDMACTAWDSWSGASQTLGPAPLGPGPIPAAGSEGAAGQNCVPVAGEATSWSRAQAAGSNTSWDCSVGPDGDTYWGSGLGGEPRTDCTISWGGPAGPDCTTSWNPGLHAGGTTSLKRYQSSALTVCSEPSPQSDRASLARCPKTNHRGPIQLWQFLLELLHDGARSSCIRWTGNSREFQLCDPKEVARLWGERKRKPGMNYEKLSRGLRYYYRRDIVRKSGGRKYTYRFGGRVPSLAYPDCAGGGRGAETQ
# How it was run: as §1
# [17] = biological target: T11, ELF3 (Homo sapiens, UniProt P78545 1-371); details: protein: recombinant; tags: N-terminal GST; dsDNA, one strand shown
# T11 sequence: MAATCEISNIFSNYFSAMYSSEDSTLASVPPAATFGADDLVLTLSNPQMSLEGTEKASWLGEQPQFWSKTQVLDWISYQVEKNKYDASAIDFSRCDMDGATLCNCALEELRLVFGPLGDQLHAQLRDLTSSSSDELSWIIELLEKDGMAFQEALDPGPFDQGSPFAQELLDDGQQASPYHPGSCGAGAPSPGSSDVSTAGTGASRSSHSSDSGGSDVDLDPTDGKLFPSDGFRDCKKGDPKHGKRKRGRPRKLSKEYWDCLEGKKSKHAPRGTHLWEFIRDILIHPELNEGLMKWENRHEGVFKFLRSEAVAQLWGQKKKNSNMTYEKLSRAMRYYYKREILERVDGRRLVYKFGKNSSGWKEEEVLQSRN
# How it was run: as §1
# [18] = biological target: CRX (Homo sapiens, UniProt O43186 1-299); details: protein: recombinant; tags: N-terminal GST; dsDNA, one strand shown
# CRX, sequence (O43186 whole entry): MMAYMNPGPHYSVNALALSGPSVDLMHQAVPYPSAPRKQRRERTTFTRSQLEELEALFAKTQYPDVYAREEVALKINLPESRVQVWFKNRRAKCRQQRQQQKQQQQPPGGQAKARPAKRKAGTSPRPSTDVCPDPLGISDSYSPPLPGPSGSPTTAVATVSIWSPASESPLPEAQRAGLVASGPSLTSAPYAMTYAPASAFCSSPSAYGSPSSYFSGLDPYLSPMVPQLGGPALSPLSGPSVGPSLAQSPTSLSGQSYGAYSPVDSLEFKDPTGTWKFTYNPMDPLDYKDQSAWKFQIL
# How it was run: as §1
# [19] = biological target: ETV1 (Homo sapiens, UniProt P50549 1-477); details: protein: recombinant; tags: N-terminal GST; dsDNA, one strand shown
# ETV1, sequence (P50549 whole entry): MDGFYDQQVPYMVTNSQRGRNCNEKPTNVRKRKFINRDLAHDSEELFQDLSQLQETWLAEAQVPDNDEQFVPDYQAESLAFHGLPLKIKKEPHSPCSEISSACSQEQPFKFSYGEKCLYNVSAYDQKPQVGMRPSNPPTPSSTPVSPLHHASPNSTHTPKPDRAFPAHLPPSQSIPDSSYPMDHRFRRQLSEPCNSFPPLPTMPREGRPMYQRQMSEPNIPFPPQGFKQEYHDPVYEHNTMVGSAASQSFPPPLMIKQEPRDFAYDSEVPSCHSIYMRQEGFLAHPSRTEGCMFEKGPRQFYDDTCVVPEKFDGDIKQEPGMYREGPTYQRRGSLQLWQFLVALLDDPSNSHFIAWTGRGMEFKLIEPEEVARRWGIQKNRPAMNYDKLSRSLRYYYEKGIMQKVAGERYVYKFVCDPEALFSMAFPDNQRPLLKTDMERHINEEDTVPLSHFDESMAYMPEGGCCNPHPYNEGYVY
# How it was run: as §1
sequence,measurement,setting,value
CTCTAC,binding signal,[1],"1.51 fold enrichment (6-mer frequency, TF over GST control)"
same,binding signal,[2],"1.51 fold enrichment (6-mer frequency, TF over GST control)"
same,binding signal,[3],"1.56 fold enrichment (6-mer frequency, TF over GST control)"
same,binding signal,[4],"1.6 fold enrichment (6-mer frequency, TF over GST control)"
same,binding signal,[5],"1.59 fold enrichment (6-mer frequency, TF over GST control)"
same,binding signal,[6],"1.54 fold enrichment (6-mer frequency, TF over GST control)"
same,binding signal,[7],"1.45 fold enrichment (6-mer frequency, TF over GST control)"
same,binding signal,[8],"1.63 fold enrichment (6-mer frequency, TF over GST control)"
same,binding signal,[9],"1.27 fold enrichment (6-mer frequency, TF over GST control)"
same,binding signal,[10],"1.57 fold enrichment (6-mer frequency, TF over GST control)"
same,binding signal,[11],"1.33 fold enrichment (6-mer frequency, TF over GST control)"
same,binding signal,[12],"1.37 fold enrichment (6-mer frequency, TF over GST control)"
same,binding signal,[13],"1.51 fold enrichment (6-mer frequency, TF over GST control)"
same,binding signal,[14],"1.46 fold enrichment (6-mer frequency, TF over GST control)"
same,binding signal,[15],"1.38 fold enrichment (6-mer frequency, TF over GST control)"
same,binding signal,[16],"1.35 fold enrichment (6-mer frequency, TF over GST control)"
same,binding signal,[17],"1.47 fold enrichment (6-mer frequency, TF over GST control)"
same,binding signal,[18],"1.18 fold enrichment (6-mer frequency, TF over GST control)"
same,binding signal,[19],"1.4 fold enrichment (6-mer frequency, TF over GST control)"
